19 molecules from the supplement of paper PMC11172423 can be followed below.

Structures are written as SMILES. A number with no mark means an inactive call.

In assay [1] the test system is Falciformispora senegalensis CBS197.79. Briefly: growth relative to untreated control; higher = less inhibition, active = 20 or less. An outline of the steps:
(§1)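 Viability readout used either MTS (2 h, 490 nm) or resazurin (600 nm). Before this, hyphal fragments of M. mycetomatis MM55 or F. senegalensis CBS197.79 in colourless RPMI 1640 with L-glutamine and MOPS (68–72% transmission at 660 nm) had been exposed in 96-well plates to compound at 100 or 25 µM for 7 days at 37 °C. Growth denotes metabolic activity relative to the untreated growth control, with a medium-plus-dye blank subtracted from both.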

The subject of assay [2] is Madurella mycetomatis MM55. The description is as above. In outline: as §1

For the molecule `C[C@@H](C1CCCCC1)n1c(-c2cc3c(cc2Br)OCO3)nc2cc(C(=O)Nc3ccc(C#N)cc3)ccc21`, the growth is 106% in assay [1] (25 µM), 102% in assay [1] (100 µM), 109% in assay [2] (25 µM) and 89% in assay [2] (100 µM).
As to `Cc1c2c(n3c(nc4ccccc43)c1C#N)N(CCN(C)C)CC2`, the growth was 64.5% in assay [1] (25 µM), 88.2% in assay [1] (100 µM), 101% in assay [2] (25 µM) and 43.7% in assay [2] (100 µM).
Turning to `CCN1CCN(Cc2ccc(-c3cc4c(N[C@H](C)c5ccccc5)[nH]cnc-4n3)cc2)CC1`, the growth in assay [1] (25 µM) was 78.1%; in assay [1] (100 µM), 49.3%; in assay [2] (25 µM), 97.8%; in assay [2] (100 µM), 46.8%.
The matching figures for `O=c1[nH]ccc2nc(N[C@@H]3CCNC3)nc(Nc3ccc4c(c3)S(=O)(=O)CC4)c12`: 90.7%, 113%, 62.9% and 104%.
Take `O=c1[nH]c2ccccc2n1CCCN1CCN(C(c2ccccc2)c2ccccc2)CC1`: the growth was 103% in assay [1] (25 µM), 28.7% in assay [1] (100 µM), 91.1% in assay [2] (25 µM) and 5.01% (active) in assay [2] (100 µM).
For `N#Cc1cccc(C(=O)NC2CCN(c3ccnc(Nc4ccc(F)cc4)n3)C2)c1` (stereo unspecified) the same measures were 89.5%, 88.1%, 84.1% and 85.8%.
For `CS(=O)(=O)N1CCC(NC(=O)c2cc3ccc(C(F)(F)F)cc3[nH]2)CC1` the same measures were 90.8%, 84.8%, 101% and 109%.
On to `CC(N)CCn1c(Nc2cc(Cl)cc(C(F)(F)F)c2)nc2cnc(NC3CCCC3)nc21` (stereo unspecified), for which the growth in assay [1] (25 µM) was 10.9% (active); in assay [1] (100 µM), 17.2% (active); in assay [2] (25 µM) it was 11.2% (active); in assay [2] (100 µM), 7.25% (active).
For `CNC(=O)c1cc(Oc2ccc(NC(=O)Nc3ccc(Cl)c(C(F)(F)F)c3)c(F)c2)ccn1` the same measures were 109%, 101%, 69.9% and 74.4%.
For `FC(F)(F)c1ccc(CNc2ccc(Cc3c[nH]c4ncc(Cl)cc34)cn2)cn1` the same measures were 95.7%, 106%, 93.1% and 95.5%.
The matching figures for `CC(C)Nc1ncc2nc(Nc3cc(C(F)(F)F)cc(C(F)(F)F)c3)n(C3CCNCC3)c2n1`: 104%, 107%, 104% and 64.5%.
Consider `CCOc1cc(C(C)(C)C)ccc1C1=N[C@@](C)(c2ccc(Cl)cc2)[C@@](C)(c2ccc(Cl)cc2)N1C(=O)N1CCN(CCCS(C)(=O)=O)CC1`, for which the growth in assay [1] (25 µM) is 99.6%; in assay [1] (100 µM) it was 101%; in assay [2] (25 µM), 86.9%; in assay [2] (100 µM), 99.8%.
The matching figures for `c1cc(-c2n[nH]c3ccc(-c4n[nH]c(C5CCCN5)n4)cc23)ccc1CNC1CC1` (stereo unspecified): 88.8%, 84.8%, 70.2% and 31.7%.
For the molecule `C=CC(=O)Nc1cc(Nc2nccc(-c3cn(C)c4ccccc34)n2)c(OC)cc1N(C)CCN(C)C`, the growth is 7.88% (active) in assay [1] (25 µM), 12.6% (active) in assay [1] (100 µM), 3.84% (active) in assay [2] (25 µM) and 2.43% (active) in assay [2] (100 µM).
Take `CCC1=C(c2ccc(C)cc2)S(=O)(=O)N=C1N1CCC(C(=O)NCCN2CCCCC2C)CC1` (stereo unspecified): the growth in assay [1] (25 µM) is 86.3%; in assay [1] (100 µM) it was 88.6%; in assay [2] (25 µM) it was 88%; in assay [2] (100 µM) it was 81.9%.
For `CCOC(=O)N1CCC(=C2c3ccc(Cl)cc3CCc3cccnc32)CC1` the same measures were 106%, 104%, 54.3% and 6.05% (active).
For `COc1cc(N2CCN(C)CC2)ccc1Nc1nccc(-c2cn(C)c3cnccc23)n1`, the growth is 69.1% in assay [1] (25 µM), 75.1% in assay [1] (100 µM), 36.2% in assay [2] (25 µM) and 4.78% (active) in assay [2] (100 µM).
Turning to `Cc1cc(Cl)ccc1NC(=S)N(C)C`, the growth in assay [1] (25 µM) was 98.6%; in assay [1] (100 µM), 88.2%; in assay [2] (25 µM), 106%; in assay [2] (100 µM), 147%.
The matching figures for `CCOc1ccc(-c2ccnc(Nc3cncc(OC)c3)n2)cc1C#N`: 100%, 86.8%, 88.5% and 68.7%.
